High-throughput results as filed in PubChem BioAssay.
DT40 TDP1 no CPT: qHTS for Inhibitors of human tyrosyl-DNA phosphodiesterase 1 (TDP1): qHTS in cells in absence of CPT. DT40 Tdp1-/- hTDP1 cells, no CPT, ATP luminescence, 48 h. Potency, µM (series often up to 46.2 µM), most hits filed as inhibitors. 420,000 tested, 15% active; further: nearly all actives have a fitted effect of over 55% in size
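Seeded 400 DT40-hTDP1 cells/well (vehicle DMSO, no 20 nM CPT); pinned compounds; ≥48 hr at 37 °C; CellTiter-Glo luminescence as viability measure.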
TDP1 cell CPT: growth inhibition of DT40 Tdp1-/-;hTDP1 cells with camptothecin (screen for TDP1 inhibitors); chicken DT40 Tdp1-/-;hTDP1 cells + 20 nM CPT, ATP luminescence, 48 h; Potency, µM (doses to about 46.2 µM), actives largely listed as inhibitors; 420,000 tested, 12% active; AID 686979; further: nearly all actives have a fitted effect of over 55% in size
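Chicken DT40 Tdp1-/- cells complemented with human TDP1, 400 cells/well, exposed to compounds plus 20 nM camptothecin for at least 48 h at 37 C; viability read as ATP content by CellTiter-Glo luminescence.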
IL1B secr inh: inflammasome signaling inhibition, IL-1 beta readout; THP-1 LPS/ATP IL-1B secretion, AlphaLISA, 16 h; stronger effect = lower value; activity change, % at 57.5 µM; 360,000 tested, 4.7% active; AID 743279; in the data active means activity change below about -50%; inconclusive means mostly about -30% to -49%
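THP-1 cells pretreated 1 hr with compounds (up to 57.5 uM final), then stimulated with LPS (250 ng/mL final) plus ATP (1.25 mM final); secreted IL-1B measured by AlphaLISA after 16 hr, decreased signal indicating inhibition.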
uPA generation: blocks generation of uPA at the cell surface | cell surface uPA generation assay, qHTS | Potency, µM (series often up to 38.3 µM), most hits filed as inhibitors | 330,000 tested, 0.31% active | AID 540303; active means well fitted inhibition curve with a large enough effect; inconclusive means small, poorly fitted or top-dose-only effect; inactive means no such curve, though single readings can be large or run the other way; tested in mouse RAW 264.7 cells; further: nearly all actives have a fitted effect of over 55% in size
HT1080 IDH1KD tx: toxicity to HT-1080 IDH1 knockdown cells (counter line); Potency, µM (doses to about 46.1 µM), actives largely listed as cytotoxic; 360,000 tested, 2% active; HT-1080 IDH1 knockdown viability, ATP luminescence, 48 h
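Assay cells: HT-1080 with IDH1 knockdown, 750 per well, RPMI/5% FBS. Exposure: 48 h at 37 °C following 2 h pre-incubation. Read: CellTiter-Glo luminescence; fitted concentration-response, curve class assigned.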
HT1080NT lethal: kills 2HG-producing HT-1080-NT fibrosarcoma cells; HT-1080-NT fibrosarcoma viability, CellTiter-Glo ATP luminescence, 48 h; Potency, µM (top dose mostly 46.1 µM), actives largely listed as cytotoxic; 360,000 tested, 1.6% active; AID 686970;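 further: NT is the 2HG producing partner of a matched IDH1 knockdown line; nearly all actives have a fitted effect of over 55% in size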
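Compounds were tested in concentration-response format on HT-1080-NT cells for 48 hours at 37 degrees C. Cell viability came from CellTiter-Glo luminescence; curves were classified by r2, response magnitude and activity.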
Each line names hits and unclear results; the compound was inactive in the other large screens. A selection: hits, their analogues and other compounds. The true share with any hit is near 19%. Unless noted, the call rests on the fitted dose curve; in most records, active means well fitted curve in the direction sought with a large enough effect; inconclusive means small, poorly fitted or top-dose-only effect, or another doubt; inactive means no such curve, though single readings can be large; an effect the other way counts as inactive or inconclusive.

CC(C)[N+](C)(C)CC(O)CN(c1ccccc1)c1ccccc1 (stereo not given)	TDP1 cell CPT inconclusive
O=C1CC(N2CC=C(c3ccccc3)CC2)C(=O)N1c1ccc(F)cc1 (stereo not given)	DT40 TDP1 no CPT 18.4µM, TDP1 cell CPT 14.6µM
CC1=C(C)CC2(CC1)C(=O)NC(=O)NC2=O	none
Cc1cc(O)c2c3c(c(=O)oc2c1)CCC(C)C3 (stereo not given)	DT40 TDP1 no CPT 11.6µM, TDP1 cell CPT 14.6µM
CC1CN1c1cc2c(c3c1ccn3C)C1CCC2C1 (stereo not given)	DT40 TDP1 no CPT 8.2µM, TDP1 cell CPT 7.31µM (no result: uPA generation)
COc1cc([C@@H]2c3cc4c(cc3[C@H](OC(C)=O)[C@H]3COC(=O)[C@@H]23)OCO4)cc(OC)c1OC	DT40 TDP1 no CPT 1.12µM, TDP1 cell CPT 1.12µM (no result: IL1B secr inh, uPA generation, HT1080 IDH1KD tx, HT1080NT lethal)
Cc1ccc(CNCCc2ccccc2F)cc1	IL1B secr inh -72.0
Fc1ccccc1CCNCc1cccc2ccccc12	DT40 TDP1 no CPT inconclusive, TDP1 cell CPT inconclusive, HT1080 IDH1KD tx inconclusive, HT1080NT lethal inconclusive
COc1cc(C2c3cc4c(cc3C(O)[C@H]3COC(=O)C23)OCO4)cc(OC)c1OC (stereo not given in full)	DT40 TDP1 no CPT 0.0366µM, TDP1 cell CPT 0.0231µM (no result: IL1B secr inh, uPA generation, HT1080 IDH1KD tx, HT1080NT lethal)
CCCN(CCC)C(=O)Cc1c(-c2ccc(Cl)cc2)nc2ccc(Cl)cn12	DT40 TDP1 no CPT inconclusive (no result: IL1B secr inh, uPA generation, HT1080 IDH1KD tx, HT1080NT lethal)
COC(C(=O)C(O)C(C)O)C1Cc2cc3cc(OC4CC(OC5CC(O)C(O)C(C)O5)C(O)C(C)O4)c(C)c(O)c3c(O)c2C(=O)C1OC1CC(OC2CC(OC3CC(C)(O)C(O)C(C)O3)C(O)C(C)O2)C(O)C(C)O1 (stereo not given)	DT40 TDP1 no CPT 0.0282µM, TDP1 cell CPT 0.159µM (no result: IL1B secr inh, uPA generation, HT1080 IDH1KD tx, HT1080NT lethal)
CC[C@]1(O)CC(O[C@@H]2CC(N(C)C)C(O)C(C)O2)c2c(cc3c(c2O)C(=O)c2c(O)ccc(O)c2C3=O)C1C(=O)OC (stereo not given in full)	DT40 TDP1 no CPT 1.3µM, TDP1 cell CPT 1.46µM (no result: IL1B secr inh, uPA generation, HT1080 IDH1KD tx, HT1080NT lethal)
CCCOc1ccc(N2C(=O)CC(N3CC=C(c4ccccc4)CC3)C2=O)cc1 (stereo not given)	DT40 TDP1 no CPT inconclusive
CC(=O)Oc1ccc2c3c1O[C@H]1[C@@H](OC(C)=O)C=C[C@H]4[C@@H](C2)N(C)CC[C@@]341	DT40 TDP1 no CPT inconclusive (no result: IL1B secr inh, uPA generation, HT1080 IDH1KD tx, HT1080NT lethal)
CCN(CC)c1ccc(CNCCc2ccccc2F)cc1	DT40 TDP1 no CPT 16.4µM, TDP1 cell CPT inconclusive, IL1B secr inh -91.7, HT1080 IDH1KD tx 18.4µM, HT1080NT lethal 16.4µM
OC(CN1CCCCC1)c1c[nH]c2ccccc12 (stereo not given)	none
CCN1C[C@]2(COC)CC[C@H](O)[C@]34C1[C@](O)([C@@H](OC)[C@H]23)[C@@]1(O)C[C@H](OC)[C@H]2C[C@@H]4[C@@H]1[C@H]2OC	none
COc1cc([C@@H]2c3cc4c(cc3[C@@H](O)[C@H]3COC(=O)[C@H]23)OCO4)cc(OC)c1O	DT40 TDP1 no CPT 0.112µM, TDP1 cell CPT 0.1µM (no result: IL1B secr inh, uPA generation, HT1080 IDH1KD tx, HT1080NT lethal)
Cc1nn(Cc2ccccc2)c(Cl)c1C(=O)NC1CCCc2ccccc21 (stereo not given)	DT40 TDP1 no CPT 20.6µM, TDP1 cell CPT inconclusive
O=C(CCc1nnc2ccc(NCc3ccccc3Cl)nn12)N1CCC2(CC1)OCCO2	none
CO[C@H](C(=O)[C@@H](O)[C@@H](C)O)C1Cc2cc3cc(O[C@H]4C[C@@H](O[C@H]5C[C@@H](O)[C@H](O)[C@@H](C)O5)[C@@H](O)[C@@H](C)O4)c(C)c(O)c3c(O)c2C(=O)[C@H]1O[C@H]1C[C@@H](O[C@H]2C[C@@H](O[C@H]3C[C@](C)(O)[C@H](O)[C@@H](C)O3)[C@H](O)[C@@H](C)O2)[C@H](O)[C@@H](C)O1 (stereo not given in full)	DT40 TDP1 no CPT 0.0841µM, TDP1 cell CPT 0.075µM (no result: IL1B secr inh, uPA generation, HT1080 IDH1KD tx, HT1080NT lethal)
